Reference: PubChem BioAssay (NCI)
About 79,000 compounds went through this panel and 15% of them were active in at least one assay; those are over-represented in the sample as a whole. Cut-off read from the data, not from the text of the source: active = growth inhibition above about 70%; inactive = the rest.

What was measured:
[1] = NCI Yeast Anticancer Drug Screen. Data for the rad50 strain (AID 155);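 note: 0% = growth of vehicle-only cultures of the same strain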; settings: S. cerevisiae rad50 strain growth inhibition, stronger effect = higher value; at 50.0 µM unless noted
In short: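 DNA repair mutant yeast, compound exposure, growth read-out; inhibition is taken relative to vehicle.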

[2] = NCI Yeast Anticancer Drug Screen. Data for the mec2-1 strain (AID 157); settings: S. cerevisiae mec2-1 strain, stronger effect = higher value; at 50.0 µM unless noted
In short: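 Each compound was tested on mec2-1 yeast, a strain altered in DNA damage repair or cell cycle control. Growth inhibition is reported relative to vehicle.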

[3] = NCI Yeast Anticancer Drug Screen. Data for the sgs1 mgt1 strain (AID 161);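 note: 0% = growth of cultures given vehicle only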; settings: S. cerevisiae sgs1 mgt1 strain, stronger effect = higher value; at 50.0 µM unless noted
In short: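 Read-out: growth inhibition vs vehicle controls. Cells: mutant yeast strain deficient in DNA damage repair.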

[4] = NCI Yeast Anticancer Drug Screen. Data for the cln2 rad14 strain (AID 165);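 note: 0% = growth equal to vehicle treated cultures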; settings: S. cerevisiae cln2 rad14 strain, stronger effect = higher value; at 50.0 µM unless noted
In short: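 Test compounds were added to cln2 rad14 yeast cultures; inhibition of growth was then determined by comparison with vehicle treatment.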

[5] = NCI Yeast Anticancer Drug Screen. Data for the bub3 strain (AID 167); settings: S. cerevisiae bub3 mutant strain, stronger effect = higher value; at 50.0 µM unless noted
In short: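 In this screen, a yeast mutant lacking normal mitotic checkpoint function is challenged with compound. Relative growth versus vehicle gives the inhibition value.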

[6] = NCI Yeast Anticancer Drug Screen. Data for the mlh1 rad18 strain (AID 175); settings: S. cerevisiae mlh1 rad18 strain growth inhibition, stronger effect = higher value; at 50.0 µM unless noted
In short: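 Inhibition values reflect reduced growth of mutant yeast versus vehicle-treated controls following compound exposure; the mutations affect DNA damage repair.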

Measured: growth inhibition

O=[N+]([O-])c1ccccc1/C=C/c1ccccn1
inactive: [1] 2.4% | [2] 2.35% | [3] -3.55% | [4] 20% | [5] 41.3% | [6] 21.1%

CCCCCCCc1nc(CCCCCCC)nc(CCCCCCC)n1
inactive: [1] 1.05% | [2] 12.9% | [3] 6% | [4] -15.1% | [5] 19.8% | [6] 12.6%

COc1cc([C@@H]2c3cc4c(cc3[C@H](OC3OC5COC(c6ccco6)OC5C(O)C3O)C3COC(=O)[C@@H]32)OCO4)cc(OC)c1OC (stereo not given in full)
inactive: [1] 7.25% | [2] 18.8% | [3] 7.6% | [4] 17.9% | [5] 0.2% | [6] -42%

COC(=O)CC1C(C)(C)C(=O)C2CC3=C4CC(=O)OC(c5ccoc5)C4(C)CCC3C1(C)C2=O (stereo not given)
inactive: [1] 1.3% | [2] 2.4% | [3] -20.1% | [4] -8.3% | [5] -31.9% | [6] 16.8%

CCC(=O)Cc1nc2n(c1O)/C(=N/C(=O)Nc1ccc(Cl)cc1)N=N2
inactive: [1] -2.05% | [2] -7.5% | [3] -2.9% | [4] -35.8% | [5] -15.2% | [6] 11.6%

COc1cc(C(=O)N2CCOC23CCN(Cc2ccccc2)CC3)cc(OC)c1OC
inactive: [1] -1.5% | [2] -30.6% | [3] -7.8% | [4] 13.2% | [5] -6.9% | [6] 2.7%

Fc1ccccc1-c1nn2c(C34CC5CC(CC(C5)C3)C4)nnc2s1
inactive: [1] 6.45% | [2] -33.1% | [3] -29.6% | [4] -14.5% | [5] -11.8% | [6] -52%

CC1Cn2c(Cc3ccccc3)nnc2S1 (stereo not given)
inactive: [1] -15.2% | [2] 1.25% | [3] 5.45% | [4] 19.5% | [5] -4.6% | [6] -4.75%

NC(=O)C1OCOC2C(CO)OCOC12 (stereo not given)
inactive: [1] -1.9% | [2] -14.4% | [3] -3% | [4] -52.1% | [5] -7.4% | [6] -6.15%

O=S(=O)(O)c1cc(S(=O)(=O)O)c2cc(O)ccc2c1
inactive: [1] 0.6% | [2] 3.35% | [3] 13.4% | [4] -18.6% | [5] 5.35% | [6] 28.4%

CCCCCN=C(N)C(N)=NCCCCC
inactive: [1] 47.8% | [2] 8% | [3] 24.7% | [4] -31.1% | [5] 5.5% | [6] 24.9%

CCNC(=O)c1ccccc1S(C)=O (stereo not given)
inactive: [1] -18.8% | [2] -19.3% | [3] -17.9% | [4] -8.25% | [5] -9.15% | [6] -20.1%

NC(=O)N/N=C(\C(=O)C(=O)Nc1ccc(Cl)c(C(F)(F)F)c1)c1nc2ccc(C(=O)c3ccccc3)cc2[nH]c1=O
inactive: [1] 25.4% | [2] -1.3% | [3] 38.8% | [4] -37% | [5] -3.35% | [6] 25.1%

CCCCCCCCN1C(=O)CCC1=O
inactive: [1] -1.45% | [2] -19.4% | [3] -6.3% | [4] 0.5% | [5] -14.9% | [6] -0.5%

CN(N=O)C(=O)NCCn1cnc2c(=O)[nH]cnc21
inactive: [1] -6.55% | [2] 14.4% | [3] -5.35% | [4] -56.8% | [5] 1.2% | [6] -11.8%

[N-]=[N+]=Nc1c(C=O)c(=O)n2c3c(cccc13)CCC2
inactive: [1] 17.2% | [2] 32% | [3] 29.2% | [4] 31.2% | [5] 27.7% | [6] 61%

CO/C(=N\N=C\c1ccc(C(F)(F)F)cc1)c1ccncc1
inactive: [1] 54.5% | [2] 18.9% | [3] 35.3% | [4] 22.4% | [5] 30.9% | [6] 15.3%

C=C1N(c2cc3ccccc3o2)C(=O)OC12CCCCC2
inactive: [1] -37.5% | [2] -2.2% | [3] -8% | [4] 8.8% | [5] -2.55% | [6] 18.9%

CCCCOC(=O)NC(=O)c1cn(CCCOC(=O)NCCCCCCNC(=O)OCCCn2cc(C(=O)NC(=O)OCCCC)c(=O)[nH]c2=O)c(=O)[nH]c1=O
inactive: [1] -1.1% | [2] 2.75% | [3] -4.2% | [4] 24.6% | [5] -6.35% | [6] -33.1%

CCOC(=O)c1c(-c2ccc([N+](=O)[O-])cc2)c(C=O)n(-c2ccccc2)c1C
inactive: [1] 4.2% | [2] -5.45% | [3] -0.55% | [4] -21.8% | [5] 36.9% | [6] 6.7%
